In this assay the target is Alpha-bungarotoxin (Bungarus multicinctus) (UniProt P60615). The experiment in a line: alpha-bungarotoxin binders on microarray, profiling panel, artefact control for SMM control protein annotation, biochemical, small-molecule microarray, Alexa647 label, 635/667 nm fluorescence (AID 1117). As to conditions: alpha-BTX-A647 binding fluorescence, higher = more signal.
Chain of Alpha-bungarotoxin (Bungarus multicinctus) (P60615 whole entry, looked up): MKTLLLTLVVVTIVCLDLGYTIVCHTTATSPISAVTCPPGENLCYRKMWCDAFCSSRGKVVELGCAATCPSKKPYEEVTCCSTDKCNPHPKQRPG
Turning to `COc1cc(OC)c(C(O)C2C=CC3C(=O)N(c4ccccc4)C(=O)C3N2Nc2ccccc2F)cc1Br` (stereo not drawn), the composite z-score was 1.92.

Molecule `CC(=O)c1ccc(C(O)C2C=CC3C(=O)NC(=O)C3N2Nc2ccc(Cl)cc2Cl)cc1` (stereo not drawn) had a composite z-score of 0.186.

Take `C=CCC(OC(C)=O)[C@@H]1[C@@H](N(Cc2cc3ccccc3o2)C(=O)Cc2ccc(OC)cc2)c2cc(OCCCO)ccc2N1C(=O)Cc1ccc(OC)cc1` (stereo partly drawn): the composite z-score stood at 0.673.

Consider `COCCCN1C(=O)[C@@]2(Cc3ccccc31)c1ccccc1C(=O)N(Cc1ccccc1OC)[C@H]2c1ccc(CO)cc1`, for which the composite z-score came out at 0.212.

Consider `COc1ccc(C#Cc2ccc3c(c2)[C@]2(C(=O)N3)[C@H](C(=O)Nc3nc4ccccc4s3)[C@H]3C(=O)O[C@H](c4ccccc4)[C@H](c4ccccc4)N3[C@@H]2c2ccc(OCCO)cc2)cc1`, for which the composite z-score was 1.75.

`CC(C)C[C@H]1NC(=O)[C@@H](C)NC(=O)[C@@]23C(=O)N[C@@H](Cc4ccccc4)C2[C@H](C)[C@@]2(C)O[C@H]2C3/C=C/C/C=C\CNC1=O` (stereo partly drawn) registered a composite z-score of -0.133.

`CC(C)C[C@H]1NC(=O)[C@@]23C(=O)N[C@@H](Cc4ccccc4)C2[C@H](C)[C@@]2(C)O[C@H]2C3/C=C/C/C=C\CNC(=O)[C@@H]2CCCN2C1=O` (stereo partly drawn) displayed a composite z-score of 0.288.

`COc1ccc(C(O)C2C=CC3C(=O)N(C)C(=O)C3N2Nc2ccc([N+](=O)[O-])cc2[N+](=O)[O-])cc1OCc1ccccc1` (stereo not drawn): the composite z-score came to 1.5.

Turning to `[N-]=[N+]=Nc1ccccc1[C@@H]1OC(c2ccc(OCCCO)cc2)=N[C@]1(Cc1ccccc1)C(N)=O`, the composite z-score was 0.209.

`CN(C)C(=O)[C@@]1(CCS(=O)(=O)c2ccccc2)N=C(c2ccc(OCCCO)cc2)O[C@H]1c1ccccc1N=[N+]=[N-]` came in with a composite z-score of 0.901.

In turn, `CN1C(=O)[C@]2(CCC(=O)OC(C)(C)C)N=C(c3ccc(OCCCO)cc3)O[C@@H]2c2ccccc21` showed a composite z-score of 1.14.

In the case of `C[N+](C)(C)CCCCCCNC(=O)[C@@H]1C[C@@H]2C(=O)N[C@@H](Cc3ccccc3)C(=O)N2[C@@H]1c1ccc(O)cc1`, the composite z-score was found to be 1.54.

Regarding `CCCC=C(CCC)[C@@H](NS(=O)(=O)c1ccc(Cl)cc1)c1ccccc1`, the composite z-score amounted to 0.64.

The molecule `CO[C@H]1O[C@H](CO)[C@@H](OC(=O)Nc2ccc(C(F)(F)F)cc2)[C@H](OC(=O)Nc2ccccc2-c2ccccc2)[C@@H]1OC(=O)Nc1ccccc1-c1ccccc1` came in with a composite z-score of 2.18.

In turn, `CC(C)[C@@H](C(=O)O)n1cc(-c2ccccc2)nn1` had a composite z-score of 1.03.

As for `C=CCNC(=O)[C@@H]1[C@H]2C(=O)O[C@H](c3ccccc3)[C@H](c3ccccc3)N2[C@H](c2ccc(O)cc2)[C@@]12C(=O)Nc1ccc(C#CC3(O)CCCCCC3)cc12`, the composite z-score is -0.243.

`O=C1N(CCS(=O)(=O)c2ccccc2)c2ccccc2[C@@H]2OC(c3ccc(OCCCO)cc3)=N[C@]12CCS(=O)(=O)c1ccccc1` registered a composite z-score of 1.67.

In the case of `CCOC(=O)C1=CC[C@@H](c2ccccc2)N(S(=O)(=O)c2ccc(C)cc2)[C@H]1C#N`, the composite z-score was -0.06.

In turn, `COc1ccc([Si](C)(C)[C@H]2[C@H](CCO)O[C@@]3(C(=O)N(Cc4ccccc4)c4ccc(N(C=O)c5ccccc5)cc43)[C@@H]2C)cc1` registered a composite z-score of 0.0701.

Turning to `COc1cccc(C[C@H]2C[C@@H](CO[Si](C(C)C)(C(C)C)C(C)C)N3C(=O)[C@@]4(C(C)=O)O[C@@]23[C@@H]2C(=O)N(C)C(=O)[C@@H]24)c1`, the composite z-score is -0.378.

`C=CC[C@@]1(C(=O)O)N=C(c2ccc(OCCCO)cc2)O[C@@H]1c1ccccc1CN=[N+]=[N-]` registered a composite z-score of 0.974.

As for `CCCCNC(=O)c1ccc(C#C[Si](C)(C)C)c(OC(C)=O)c1`, the composite z-score turned out to be 0.25.

Take `C=CCNC(=O)[C@H]1[C@@H]2C(=O)O[C@@H](c3ccccc3)[C@@H](c3ccccc3)N2[C@@H](c2ccc(O)cc2)[C@]12C(=O)Nc1ccc(C#CC3=CCCCC3)cc12`: the composite z-score is 0.491.

These data come from PubChem BioAssay.
